This is an account of results in the supplement of paper PMC7261846.

± gives the uncertainty stated by the source.

In the assay the test system is Candida albicans SNY425 biofilm. In words: biofilm OD600 with compound plus antifungal (OD600 (absorbance)); higher = more biofilm remaining.
Where [1] appears, read: assay detail: disruption of 24-h mature biofilm (compound + antifungal for a second 24 h).
Setting [2] is: assay detail: sustained inhibition (compound + antifungal during 90-min adherence and 24-h growth).

Turning to `COC(=O)N[C@H](C(=O)N[C@@H](Cc1ccccc1)[C@@H](O)CN(Cc1ccc(-c2ccccn2)cc1)NC(=O)[C@@H](NC(=O)OC)C(C)(C)C)C(C)(C)C` [atazanavir] + OC(Cn1cncn1)(Cn1cncn1)c1ccc(F)cc1F [fluconazole] (first compound 12.5 µM), the “biofilm OD600” value is 0.267 ± 0.012 under setting [1] and 0.173 ± 0.0039 under setting [2].
The corresponding values for `CC(C)c1nc(CN(C)C(=O)N[C@H](C(=O)N[C@@H](Cc2ccccc2)C[C@H](O)[C@H](Cc2ccccc2)NC(=O)OCc2cncs2)C(C)C)cs1` [ritonavir] + OC(Cn1cncn1)(Cn1cncn1)c1ccc(F)cc1F [fluconazole] (first compound 12.5 µM) are 0.249 ± 0.0077 and 0.168 ± 0.014.
The corresponding values for `Cc1c(O)cccc1C(=O)N[C@@H](CSc1ccccc1)[C@H](O)CN1C[C@H]2CCCC[C@H]2C[C@H]1C(=O)NC(C)(C)C` [nelfinavir] + CC[C@H](C)C[C@H](C)CCCCCCCCC(=O)N[C@H]1C[C@@H](O)[C@@H](NCCN)NC(=O)[C@@H]2[C@@H](O)CCN2C(=O)[C@H]([C@H](O)CCN)NC(=O)[C@H]([C@H](O)[C@@H](O)c2ccc(O)cc2)NC(=O)[C@@H]2C[C@@H](O)CN2C(=O)[C@H]([C@@H](C)O)NC1=O [caspofungin] (first compound 12.5 µM) are 0.17 ± 0.0053 and 0.127 ± 0.019.
Taken in the same sequence, the figures for `NC(=O)c1cccc(-c2cccc(OC(=O)NC3CCCCC3)c2)c1` + CC[C@H](C)C[C@H](C)CCCCCCCCC(=O)N[C@H]1C[C@@H](O)[C@@H](NCCN)NC(=O)[C@@H]2[C@@H](O)CCN2C(=O)[C@H]([C@H](O)CCN)NC(=O)[C@H]([C@H](O)[C@@H](O)c2ccc(O)cc2)NC(=O)[C@@H]2C[C@@H](O)CN2C(=O)[C@H]([C@@H](C)O)NC1=O [caspofungin] (first compound 12.5 µM) were 0.283 ± 0.011 and 0.171 ± 0.0069.
